Compound activity as filed in PubChem BioAssay.
Most compounds without a hit are left out; they make up all but 18% or so of the library.
TDP1 cell CPT: growth inhibition of DT40 Tdp1-/-;hTDP1 cells with camptothecin (screen for TDP1 inhibitors) | chicken DT40 Tdp1-/-;hTDP1 cells + 20 nM CPT, ATP luminescence, 48 h | Potency, µM (highest dose often 46.2 µM), usual class: inhibitors | actives 12% (n = 420,000) | AID 686979; note: nearly all actives have a fitted effect of over 55% in size
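Cell growth measured by CellTiter-Glo luminescence after a minimum 48 h, 37 C compound exposure with 20 nM CPT in Tdp1-knockout DT40 cells stably expressing hTDP1, seeded 400/well; qHTS titration format.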
DT40 TDP1 no CPT: qHTS for Inhibitors of human tyrosyl-DNA phosphodiesterase 1 (TDP1): qHTS in cells in absence of CPT; AID 686978, 2013; DT40 Tdp1-/- hTDP1 cells, no CPT, ATP luminescence, 48 h; actives 15% (n = 420,000); Potency, µM (top dose mostly 46.2 µM), most hits filed as inhibitors; note: nearly all actives have a fitted effect of over 55% in size
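Chicken DT40 Tdp1-/- cells complemented with human TDP1, screened without camptothecin (DMSO vehicle only), 400 cells/well. Compounds pin-transferred, cells incubated at 37 °C for at least 48 hr. Growth read as ATP-dependent luminescence (CellTiter-Glo, 30 min at RT).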
LDHA inh: blocks human lactate dehydrogenase A; purified LDHA, NADH/diaphorase-resazurin fluorescence; hits give low values; activity change, % (values are at about 110 or 230 µM); actives 0.15% (n = 480,000); AID 1347041; in the data active = activity change below about -30%; inconclusive = mostly about -25% to -30%
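Remaining NADH was detected by diaphorase (0.133 mg/mL) converting 37 µM resazurin to fluorescent resorufin, read at 0 and 20 minutes. The preceding 5-minute room-temperature reaction used 2 nM LDHA, 0.2 mM sodium pyruvate and 0.06 mM NADH at pH 7.4.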
RORg inh: ROR gamma (mouse) transcription inhibition; Potency, µM (series often up to 53.6 µM), usual class: inhibitors; P51450; AID 2551; Drosophila S2 Gal4-RORgamma UAS-luciferase reporter, 20 h; actives 5.4% (n = 310,000); note: nearly all actives have a fitted effect of over 60% in size
Target sequence (P51450 whole entry, looked up, the tested form may be a part): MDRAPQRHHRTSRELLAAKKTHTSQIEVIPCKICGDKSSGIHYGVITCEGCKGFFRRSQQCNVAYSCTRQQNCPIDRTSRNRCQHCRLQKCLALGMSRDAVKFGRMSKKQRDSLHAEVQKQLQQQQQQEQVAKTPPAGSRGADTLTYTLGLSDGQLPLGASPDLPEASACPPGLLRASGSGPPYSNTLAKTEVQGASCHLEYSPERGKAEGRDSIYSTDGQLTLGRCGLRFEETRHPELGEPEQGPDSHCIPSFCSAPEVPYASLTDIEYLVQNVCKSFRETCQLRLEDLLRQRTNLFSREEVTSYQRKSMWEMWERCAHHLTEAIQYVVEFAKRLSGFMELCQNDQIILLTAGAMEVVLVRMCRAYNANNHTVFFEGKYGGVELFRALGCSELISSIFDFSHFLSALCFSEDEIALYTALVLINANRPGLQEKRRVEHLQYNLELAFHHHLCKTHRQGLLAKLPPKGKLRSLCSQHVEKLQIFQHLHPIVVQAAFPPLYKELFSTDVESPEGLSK
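Compounds are pin-transferred onto Drosophila Schneider cells expressing a copper-inducible Gal4–ROR gamma transactivation domain fusion. After 1 hr, copper sulfate is added to 700 uM final; luciferase is read 20 hr later.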
IL1B secr inh: blocks inflammasome-driven IL-1 beta release; AID 743279; activity change, % at 57.5 µM; THP-1 LPS/ATP IL-1B secretion, AlphaLISA, 16 h; hits give low values; actives 4.7% (n = 360,000); in the data active = activity change below about -50%; inconclusive = mostly about -30% to -49%
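Secreted IL-1B measured by AlphaLISA bead assay after 16 h compound exposure of THP-1 cells; compounds (final up to 57.5 uM) added 1 h before LPS (250 ng/mL) and ATP (1.25 mM) stimulation; lower signal means less secretion.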
VP16 counter: inhibits Gal4-VP16 luciferase reporter, ROR gamma counter-screen. actives 3.5% (n = 310,000). Potency, µM (titrated, usually from 53.6 µM), hits mostly inhibitors. Drosophila S2 Gal4-VP16 UAS-luciferase, luminescence, 20 h;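 note: Gal4-VP16 expression switched on by copper sulfate through the metallothionein promoter; nearly all actives have a fitted effect of over 50% in size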
Hits are given with their value; - = inactive; ? = inconclusive; . = not tested or not shown. Unless noted, calls come from the whole dose curve; as a rule, active = well fitted curve in the direction sought with a large enough effect; inconclusive = small, poorly fitted or top-dose-only effect, or another doubt; inactive = no such curve, though single readings can be large; an effect the other way counts as inactive or inconclusive.

SMILES	TDP1 cell CPT	DT40 TDP1 no CPT	LDHA inh	RORg inh	IL1B secr inh	VP16 counter
CC(C)C(=O)N1CCN(C(=O)c2nn(C)c(=O)c3ccccc23)CC1	.	.	-	.	.	.
Cc1ccc2sc(N(Cc3cccnc3)C(=O)CCOc3ccccc3)nc2c1C	23µM	18µM	-	.	.	.
Cc1ccccc1C(=O)O/N=C(\N)c1ccc([N+](=O)[O-])cc1	-	-	-	-	-	?
S=C(NCCCCNC(=S)NCc1ccccc1)NCc1ccccc1	?	?	-	?	-	-
CCN(CC)C(=S)SC(c1ccc2ccccc2c1[N+](=O)[O-])S(=O)(=O)c1ccc(C)cc1 (stereo unspecified)	.	.	-	.	.	.
CC1CCCC(NC(=O)/C(C#N)=C\c2ccccc2)C1C (stereo unspecified)	.	.	-	.	.	.
CSc1ccc(/C=C/c2nc3ccccc3n2S(=O)(=O)c2ccc(F)c(C)c2)cc1	18.4µM	20.6µM	-	.	.	.
O=C(O)c1ccccc1-n1cccc1	.	.	-	.	.	.
Clc1cccc2sc(N3CCN(c4ccccc4)CC3)nc12	23.1µM	20.6µM	-	?	-	-
COc1cc(OC)c(NC(=S)NCc2ccccc2)cc1Cl	-	-	-	11.2µM	-	?
Cc1ccc2[nH]c(C(F)(F)F)cc(=O)c2c1	?	11.6µM	-	-	.	-
O=C(Nc1nc(-c2ccc3c(c2)OCCO3)cs1)c1ccc(S(=O)(=O)N2CCCCC2)cc1	?	?	-	-	-79	-
COc1ccc(-c2[nH]ncc2N=Nc2cc(C)cc(C)c2)cc1	0.21µM	10µM	-	-	-92	?
COc1ccc(OC)c(S(=O)(=O)Nc2ccc3c(c2)CCCN3C(=O)c2cccnc2)c1	.	.	-	.	.	.
O=C(c1ccc(NS(=O)(=O)/C=C/c2ccccc2)cc1)N1CCCCC1	?	12µM	-	.	-76	.
Cc1cc(C(=O)CSc2nn3c(=O)c(C(C)(C)C)nnc3s2)c(C)n1-c1ccc(F)cc1	16µM	?	-	?	-	-
COc1ccc(C(=O)NC(=S)N2CCCCC2)cc1	?	?	-	-	-	-
COc1ccc(CCN(C)C(=O)c2cccc(S(=O)(=O)N3CCN(c4ccc(F)cc4)CC3)c2)cc1OC	14.6µM	16.4µM	-	.	-	.
Cc1c(C)n(CCc2ccccc2)c2ncnc(NCCO)c12	?	?	-	-	-	-
COc1cc2nc(CN(C)Cc3ccc(Cl)cc3)[nH]c(=O)c2cc1OC	?	25.9µM	-	-	-	-
Cc1[nH]c2ccc(C(=O)N3CCN(c4ccc(F)cc4)CC3)cc2c1C	?	-	-	-	-	-
Cc1ccc(S(=O)(=O)N2CCC(=O)N([C@H](COCc3cccc(C(F)(F)F)c3)Cc3ccccc3)CC2)cc1	.	.	.	-	.	-
CC1CCC(C(C)C)C(OC(=O)COC(=O)c2ccc(=O)[nH]c2)C1 (stereo unspecified)	-	?	-	-	-	-
C[C@@H](O)CNC(=O)c1[nH]cnc1C(=O)Nc1ccc(CNC(=O)OC(C)(C)C)cc1	?	?	-	.	-	.
CC(C)c1cc(C(=O)Nc2ccc(F)cc2)nn1C1CCS(=O)(=O)C1 (stereo unspecified)	.	.	-	.	.	.
SMILES	TDP1 cell CPT	DT40 TDP1 no CPT	LDHA inh	RORg inh	IL1B secr inh	VP16 counter
CCC(Oc1ccc(F)cc1)C(=O)Nc1cc(C(C)(C)C)on1 (stereo unspecified)	.	.	-	.	.	.
OC(CNCCc1ccccc1)COc1ccc(OCC(O)CNCCc2ccccc2)cc1 (stereo unspecified)	-	16µM	-	-	-91	-
O=C(C1CCCN(S(=O)(=O)Cc2ccccc2)C1)N1CCC(Cc2ccccc2)CC1 (stereo unspecified)	16.4µM	10.3µM	-	-	-	-
Cc1c(C(=O)Nc2cc(S(=O)(=O)N3CCOCC3)ccc2N2CCOCC2)oc2ccccc12	18.4µM	?	-	-	-	-
CC(O)(c1cccc(F)c1)c1nc(-c2cc3ccccc3o2)cs1 (stereo unspecified)	?	23.1µM	-	.	-	.
COc1ccccc1N1CCN(C(=S)Nc2ccc(F)cc2)CC1	-	-	-	11.2µM	-	?
Cc1nc(N)nc(N)c1-c1ccc([N+](=O)[O-])cc1	?	1.5µM	-	.	-	.
O=C(c1ccnc(Cl)c1)N1CCC(c2nc3cc(C(F)(F)F)ccc3s2)CC1	.	.	-	.	.	.
